Test [1] deals with PRMT1 (protein arginine N-methyltransferase 1). Kind of test: small molecules binding arginine methyltransferase PRMT1 – biochemical, small-molecule microarray, 635 nm fluorescence, primary screen (AID 1088).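 Further: binding of Prmt1 protein to compounds spotted on small-molecule microarray slides.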 The following applies: higher = more signal.
Test [2] is described as follows: growth effects on S. cerevisiae YJM789 – YJM789 clinical isolate, OD600, 24 h, basal, primary screen (AID 1089).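 Further: growth of clinical yeast isolate S. cerevisiae YJM 789 seeded 1000 cells per well; test concentration not given here.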 The following applies: higher = more signal, called active from +8 up or from −8 down.
A short description of test [3]: S. pombe growth modifiers, basal conditions – strain 972, OD600, 24 h, no modulator, primary screen (AID 1090).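 Further: basal condition with compound alone and no growth modifier present; test concentration not given here.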 The following applies: S. pombe 972 growth, higher = more signal, called active from +8 up or from −8 down.
The nature of test [4]: budding yeast growth modifiers under rapamycin – strain BY4716, OD600, 96 h, primary screen (AID 1091). Further: test concentration not given here. The following applies: S. cerevisiae BY4716 + rapamycin, higher = more signal, called active from +8 up or from −8 down.
Test [5] concerns the target Torsin-1A-interacting protein 2 (Homo sapiens) (UniProt Q8NFQ8). Briefly: small molecules binding lysate-expressed LULL1 – cell lysate, human LULL1 lysate, 635/667 nm fluorescence, primary screen (AID 1092).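 Further: probe is lysate of COS7 cells overexpressing human LULL1; score merges per-feature 667 nm fluorescence with signal-to-noise.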 The following applies: small-molecule microarray, hLULL1 lysate binding, 635 nm fluorescence; higher = more signal.
A short description of test [6]: optical density change of DRC41 E. coli – strain DRC41, OD650, 24 h, E. coli filamentation project, primary screen (AID 1093).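 Further: MC1000 strain lacking acrAB efflux and sulA so SOS filamentation is blocked; test concentration not given here.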 The following applies: E. coli DRC41 growth, higher = more signal, called active from +8 up or from −8 down.
The nature of test [7]: probe aLefty2 binding to arrayed compounds – biochemical, biotinylated probe, 635/667 nm fluorescence, primary screen (AID 1094).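 Further: score merges spot fluorescence near 667 nm with spot signal-to-noise ratio.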 The following applies: small-molecule microarray, higher = more signal.
The test system of test [8] is Noggin (protein binding on small-molecule microarray). Kind of test: small molecules binding Noggin protein – biochemical, 635/667 nm fluorescence, primary screen (AID 1095).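 Further: score merges 667 nm feature fluorescence with signal to noise over triplicate slides.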 The following applies: 635 nm fluorescence, higher = more signal.
Test [9] deals with Neurogenic locus notch homolog protein 3 (Homo sapiens) (UniProt Q9UM47). Briefly: small molecules binding NOTCH3 protein – biochemical, 635/667 nm fluorescence, primary screen (AID 1096). The following applies: small-molecule microarray, 635 nm fluorescence, higher = more signal.
Chain of Neurogenic locus notch homolog protein 3 (Homo sapiens) (Q9UM47 whole entry, looked up): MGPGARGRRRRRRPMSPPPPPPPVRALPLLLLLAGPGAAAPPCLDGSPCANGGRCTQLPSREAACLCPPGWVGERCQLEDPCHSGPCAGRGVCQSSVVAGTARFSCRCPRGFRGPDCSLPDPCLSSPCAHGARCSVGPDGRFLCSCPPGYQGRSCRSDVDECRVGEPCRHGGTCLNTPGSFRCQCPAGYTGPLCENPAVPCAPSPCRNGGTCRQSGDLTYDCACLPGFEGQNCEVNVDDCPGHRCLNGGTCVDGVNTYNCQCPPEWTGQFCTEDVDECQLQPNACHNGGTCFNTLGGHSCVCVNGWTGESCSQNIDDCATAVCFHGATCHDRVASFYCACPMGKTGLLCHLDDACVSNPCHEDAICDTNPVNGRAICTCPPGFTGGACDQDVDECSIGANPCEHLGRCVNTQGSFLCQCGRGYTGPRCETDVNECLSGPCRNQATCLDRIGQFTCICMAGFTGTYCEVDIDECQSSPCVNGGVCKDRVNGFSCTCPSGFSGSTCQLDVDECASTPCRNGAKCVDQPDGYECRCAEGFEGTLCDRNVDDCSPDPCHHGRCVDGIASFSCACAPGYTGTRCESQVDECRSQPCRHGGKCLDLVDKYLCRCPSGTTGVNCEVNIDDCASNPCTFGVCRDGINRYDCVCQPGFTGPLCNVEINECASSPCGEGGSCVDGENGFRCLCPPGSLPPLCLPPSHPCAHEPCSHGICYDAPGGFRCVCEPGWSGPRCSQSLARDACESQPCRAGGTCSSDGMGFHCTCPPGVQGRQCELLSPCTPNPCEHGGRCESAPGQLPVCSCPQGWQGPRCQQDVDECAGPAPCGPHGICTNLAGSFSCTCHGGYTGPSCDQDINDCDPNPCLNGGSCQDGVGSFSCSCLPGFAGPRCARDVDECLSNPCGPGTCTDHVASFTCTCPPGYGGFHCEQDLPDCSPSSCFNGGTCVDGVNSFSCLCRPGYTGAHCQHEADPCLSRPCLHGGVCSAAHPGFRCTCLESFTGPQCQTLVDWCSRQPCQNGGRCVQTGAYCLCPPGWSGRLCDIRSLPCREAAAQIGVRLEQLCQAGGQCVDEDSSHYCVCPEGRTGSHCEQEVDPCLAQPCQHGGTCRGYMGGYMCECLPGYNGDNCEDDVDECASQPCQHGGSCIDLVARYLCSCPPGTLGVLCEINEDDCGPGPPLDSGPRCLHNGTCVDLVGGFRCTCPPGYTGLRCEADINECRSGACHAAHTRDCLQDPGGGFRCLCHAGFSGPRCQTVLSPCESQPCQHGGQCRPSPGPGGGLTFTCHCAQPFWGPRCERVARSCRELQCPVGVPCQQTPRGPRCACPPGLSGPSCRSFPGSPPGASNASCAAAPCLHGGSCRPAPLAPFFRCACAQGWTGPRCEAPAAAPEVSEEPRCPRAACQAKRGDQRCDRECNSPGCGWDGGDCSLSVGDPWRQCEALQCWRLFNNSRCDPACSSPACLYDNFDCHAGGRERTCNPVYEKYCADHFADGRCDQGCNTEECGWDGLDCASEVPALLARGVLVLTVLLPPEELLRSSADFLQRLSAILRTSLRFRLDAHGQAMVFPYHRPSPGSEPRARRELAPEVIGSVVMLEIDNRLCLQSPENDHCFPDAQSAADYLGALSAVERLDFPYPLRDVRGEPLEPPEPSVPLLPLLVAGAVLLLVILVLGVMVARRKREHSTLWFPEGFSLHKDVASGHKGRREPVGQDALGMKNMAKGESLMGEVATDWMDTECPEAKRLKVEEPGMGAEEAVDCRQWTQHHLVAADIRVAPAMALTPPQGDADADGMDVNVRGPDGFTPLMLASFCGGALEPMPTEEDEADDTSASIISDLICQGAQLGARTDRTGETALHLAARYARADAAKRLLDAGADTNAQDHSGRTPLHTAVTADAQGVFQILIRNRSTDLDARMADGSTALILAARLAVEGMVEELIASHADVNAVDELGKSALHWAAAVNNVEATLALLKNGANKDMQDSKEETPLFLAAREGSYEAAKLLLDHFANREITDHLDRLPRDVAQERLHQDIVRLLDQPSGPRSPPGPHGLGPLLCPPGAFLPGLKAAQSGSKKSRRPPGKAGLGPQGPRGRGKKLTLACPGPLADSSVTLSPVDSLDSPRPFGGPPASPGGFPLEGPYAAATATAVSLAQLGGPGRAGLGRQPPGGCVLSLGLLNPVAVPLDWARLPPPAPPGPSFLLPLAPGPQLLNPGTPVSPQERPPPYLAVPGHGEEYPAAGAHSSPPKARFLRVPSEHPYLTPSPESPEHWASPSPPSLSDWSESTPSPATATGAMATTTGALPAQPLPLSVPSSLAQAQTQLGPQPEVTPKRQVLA
A short description of test [10]: probe aEGFR binding to arrayed compounds – biochemical, biotinylated probe, 635/667 nm fluorescence, primary screen (AID 1097).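 Further: probe is a biotinylated anti-EGFR antibody binding compounds printed on slides; score combines fluorescence near 667 nm and signal to noise of each spot.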 The following applies: small-molecule microarray, higher = more signal.
The subject of test [11] is Plasmodium falciparum Sir2 (PF13_0152, Sir2A). Kind of test: Plasmodium falciparum Sir2A binding compounds – biochemical, small-molecule microarray, 635 nm fluorescence, primary screen (AID 1098).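 Further: score merges spot fluorescence intensity with its signal-to-noise ratio.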 The following applies: fluorescence 635 nm, higher = more signal.
Test [12] in a line: probe aDKK1 binding to arrayed compounds – biochemical, biotinylated probe, 635/667 nm fluorescence, primary screen (AID 1099).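 Further: score merges 667nm spot fluorescence with signal to noise across triplicate slides; reference of the scale not given here.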 The following applies: small-molecule microarray, higher = more signal.
Test [13] is described as follows: probe aCHRDL2 binding to arrayed compounds – biochemical, biotinylated probe, 635/667 nm fluorescence, primary screen (AID 1100). The following applies: small-molecule microarray, higher = more signal.
A short description of test [14]: change in splice reporter luminescence, either direction, cell-based, HEK293, spliceosome inhibition project, primary screen (AID 1101).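 Further: HEK293 cells carrying a splicing-competent luciferase reporter gene; test concentration not given here.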 The following applies: HEK293 splicing luciferase reporter, 24 h, higher = more signal, called active from +8 up or from −8 down.
In test [15] the target is Fibroblast growth factor 10 (Homo sapiens) (UniProt O15520). Kind of test: compounds binding fibroblast growth factor 10 – biochemical, small-molecule microarray, 635 nm fluorescence, primary screen (AID 1102). The following applies: FGF10 binding, fluorescence 635 nm, higher = more signal.
Chain of Fibroblast growth factor 10 (Homo sapiens) (O15520 whole entry, looked up): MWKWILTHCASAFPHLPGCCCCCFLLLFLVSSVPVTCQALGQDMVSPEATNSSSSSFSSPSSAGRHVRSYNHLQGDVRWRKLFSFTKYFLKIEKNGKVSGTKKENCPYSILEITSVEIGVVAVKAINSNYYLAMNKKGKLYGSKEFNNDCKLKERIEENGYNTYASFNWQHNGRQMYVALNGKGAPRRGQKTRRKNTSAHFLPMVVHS
Test [16] concerns glycogen synthase kinase-3 (GSK3A per assay name; protocol says GSK3B). Briefly: compounds binding glycogen synthase kinase-3 – biochemical, small-molecule microarray, 635 nm fluorescence, GSK3A, primary screen (AID 1103). Further: the record names both GSK3A and GSK3B. The following applies: fluorescence 635 nm, higher = more signal.
In test [17] the target is Epidermal growth factor receptor (Homo sapiens) (UniProt P00533). Briefly: compounds binding epidermal growth factor receptor – biochemical, small-molecule microarray, 635 nm fluorescence, primary screen (AID 1104).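 Further: score merges 667 nm emission intensity with spot signal to noise over triplicate slides.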 The following applies: EGFR binding, higher = more signal.
Chain of Epidermal growth factor receptor (Homo sapiens) (P00533 whole entry, looked up): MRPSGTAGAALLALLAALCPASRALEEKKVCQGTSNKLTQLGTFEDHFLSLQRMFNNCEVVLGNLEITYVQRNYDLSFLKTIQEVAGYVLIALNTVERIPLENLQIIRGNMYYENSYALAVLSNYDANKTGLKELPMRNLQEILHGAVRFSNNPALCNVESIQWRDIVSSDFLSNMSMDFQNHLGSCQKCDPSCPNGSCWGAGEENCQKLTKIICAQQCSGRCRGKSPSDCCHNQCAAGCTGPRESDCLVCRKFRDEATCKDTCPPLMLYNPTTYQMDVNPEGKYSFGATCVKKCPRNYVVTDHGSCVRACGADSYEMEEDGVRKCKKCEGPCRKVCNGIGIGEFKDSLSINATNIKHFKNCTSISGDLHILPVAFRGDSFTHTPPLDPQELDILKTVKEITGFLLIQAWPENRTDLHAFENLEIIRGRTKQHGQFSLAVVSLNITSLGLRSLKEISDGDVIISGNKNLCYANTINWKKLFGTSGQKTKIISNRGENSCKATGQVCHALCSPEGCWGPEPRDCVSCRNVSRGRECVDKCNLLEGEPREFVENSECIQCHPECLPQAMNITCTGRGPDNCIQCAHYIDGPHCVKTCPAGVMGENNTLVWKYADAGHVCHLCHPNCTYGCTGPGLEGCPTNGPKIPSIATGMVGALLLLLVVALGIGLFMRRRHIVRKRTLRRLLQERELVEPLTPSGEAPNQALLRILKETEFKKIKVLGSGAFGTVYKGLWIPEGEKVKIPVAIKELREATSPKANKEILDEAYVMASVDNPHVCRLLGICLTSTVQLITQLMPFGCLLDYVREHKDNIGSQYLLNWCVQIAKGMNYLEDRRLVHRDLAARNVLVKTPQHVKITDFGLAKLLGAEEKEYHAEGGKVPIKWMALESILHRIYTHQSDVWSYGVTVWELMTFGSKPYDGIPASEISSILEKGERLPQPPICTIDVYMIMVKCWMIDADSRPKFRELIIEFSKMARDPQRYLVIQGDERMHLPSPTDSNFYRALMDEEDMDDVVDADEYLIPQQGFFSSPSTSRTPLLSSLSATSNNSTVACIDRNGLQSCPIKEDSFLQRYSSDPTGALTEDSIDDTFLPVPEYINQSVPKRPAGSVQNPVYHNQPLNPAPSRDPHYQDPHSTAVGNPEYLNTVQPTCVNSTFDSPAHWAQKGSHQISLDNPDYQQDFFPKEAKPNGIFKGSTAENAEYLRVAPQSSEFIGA
The target in test [18] is Follistatin-related protein 3 (Homo sapiens) (UniProt O95633). Briefly: compounds binding follistatin-related protein 3 – biochemical, small-molecule microarray, 635 nm fluorescence, primary screen (AID 1105).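 Further: score merges emission near 667 nm and signal to noise per printed spot across three slides.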 The following applies: FSTL3 binding, higher = more signal.
Chain of Follistatin-related protein 3 (Homo sapiens) (O95633 whole entry, looked up): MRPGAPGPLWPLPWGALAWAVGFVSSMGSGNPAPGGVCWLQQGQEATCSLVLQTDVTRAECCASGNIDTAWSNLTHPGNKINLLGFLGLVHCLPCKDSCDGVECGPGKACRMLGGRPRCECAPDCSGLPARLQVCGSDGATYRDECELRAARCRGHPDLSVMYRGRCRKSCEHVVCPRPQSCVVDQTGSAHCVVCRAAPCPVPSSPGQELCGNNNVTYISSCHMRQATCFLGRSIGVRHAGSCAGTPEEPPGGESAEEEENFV
In test [19] the target is Dickkopf-related protein 1 (Homo sapiens) (UniProt O94907). Briefly: small molecules binding DKK1 protein – biochemical, small-molecule microarray, 635 nm fluorescence scan, primary screen (AID 1106).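 Further: score merges emission near 667 nm with signal to noise over three replicate slides.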 The following applies: higher = more signal.
Chain of Dickkopf-related protein 1 (Homo sapiens) (O94907 whole entry, looked up): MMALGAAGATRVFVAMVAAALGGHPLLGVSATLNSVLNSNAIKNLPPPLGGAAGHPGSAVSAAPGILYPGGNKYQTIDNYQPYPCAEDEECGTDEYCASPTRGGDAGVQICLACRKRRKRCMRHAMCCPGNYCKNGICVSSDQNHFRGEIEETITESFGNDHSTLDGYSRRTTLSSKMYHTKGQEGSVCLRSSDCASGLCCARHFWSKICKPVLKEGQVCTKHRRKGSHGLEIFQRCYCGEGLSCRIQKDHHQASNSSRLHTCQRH
The subject of test [20] is Inhibin beta A chain (activin A). Briefly: small molecules binding activin A – biochemical, small-molecule microarray, 635 nm fluorescence scan, primary screen (AID 1107).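 Further: mouse activin A protein probed at 4.33 µg/mL on printed slides; score merges bound-protein fluorescence near 667 nm with spot signal-to-noise.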 The following applies: INHBA, higher = more signal.

Activity calls are given as the source filed them.

These results are taken from PubChem BioAssay.

Chain of Torsin-1A-interacting protein 2 (Homo sapiens) (Q8NFQ8 whole entry, looked up): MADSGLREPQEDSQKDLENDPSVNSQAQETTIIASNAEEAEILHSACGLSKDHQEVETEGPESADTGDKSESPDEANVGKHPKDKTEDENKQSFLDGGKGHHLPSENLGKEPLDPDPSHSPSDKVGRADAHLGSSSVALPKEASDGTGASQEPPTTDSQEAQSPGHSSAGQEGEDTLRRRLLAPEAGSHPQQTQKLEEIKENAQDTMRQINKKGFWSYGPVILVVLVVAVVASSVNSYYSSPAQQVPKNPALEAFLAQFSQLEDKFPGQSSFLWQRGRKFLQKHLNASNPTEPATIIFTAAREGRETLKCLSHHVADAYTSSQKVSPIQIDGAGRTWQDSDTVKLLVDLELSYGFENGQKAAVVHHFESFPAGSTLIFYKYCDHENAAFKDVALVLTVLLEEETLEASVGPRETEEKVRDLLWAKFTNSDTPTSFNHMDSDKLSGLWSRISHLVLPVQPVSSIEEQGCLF

Take `CC(C)=CCCC(C)=CCON=C1C[C@@H](O)[C@@H](O)[C@@H]2[C@@H]3C(=O)N(c4cccc(Oc5ccccc5)c4)C(=O)[C@@H]3CC[C@@H]12`: the composite z-score in [1] is 0.355; in [5] it was 1.15; in [7], -0.124; in [8], -0.283; in test [9], 0.751; in test [10] it was -0.0302. Moreover, the composite z-score in test [11] was 0.517; in [12], 0.132; in test [13], -0.209; in [15] it was 0.612; in [16], -0.112; in test [17] it was 0.118. For the same molecule, the composite z-score in test [18] amounted to 0.574; in test [19] it was 0.373; in [20], 0.399. Further, the z-score in test [2] was 0.164 (inactive); in test [3], -0.153 (inactive); in test [4] it was -0.184 (inactive); in [6], 0.951 (inactive); in [14], -0.991 (inactive).
As to `COC(=O)[C@@H]1CC[C@@H](C)[C@H](c2ccc(Br)cc2)N1`, the composite z-score in test [1] was 0.265; in test [5] it was -0.188; in test [7] it was -0.0943; in [8] it was 0.255; in test [9] it was -0.275; in test [10], -0.125. In addition, the composite z-score in [11] was 0.644; in test [12] it was -0.013; in test [13], -0.0951; in [15], -0.0342; in test [16] it was -0.0839; in test [17], 0.185. For the same molecule, the composite z-score in [18] was -0.155; in test [19], 0.133; in [20], 0.987. Besides, the z-score in test [2] is 0.0156 (inactive); in [3] it was -0.179 (inactive); in test [4] it was -0.116 (inactive); in [6], 0.104 (inactive); in [14], -0.203 (inactive).
Consider `CCN1C(=O)[C@H]2[C@H]3[C@H](O)[C@H](O)CC(=O)[C@@H]3CC[C@H]2C1=O`, for which the composite z-score in test [1] is 0.705; in test [5], 1.36; in test [7], -0.145; in [8] it was 0.441; in test [9], 0.717; in test [10], -0.0115. The composite z-score is 0.677 in [11]; -0.22 in test [12]; -0.478 in [13]; 0.492 in test [15]; 0.692 in [16]; 0.555 in test [17]. In addition, the composite z-score is 0.688 in [18], 0.396 in test [19] and -0.167 in [20]. Also, the z-score is 0.0074 (inactive) in test [2]; -0.268 (inactive) in [3]; -0.139 (inactive) in test [4]; 0.439 (inactive) in test [6]; -0.0387 (inactive) in [14].
As to `CO[C@@H]1COC(=O)[C@@H](C)NC(=O)CC=C[C@@H](C)[C@H](NS(=O)(=O)c2ccc(C)cc2)COC(=O)[C@H](C)NC(=O)CC=C[C@H]1C`, the composite z-score was 1.36 in test [1]; 0.537 in test [5]; -0.319 in test [7]; 0.879 in test [8]; 0.225 in test [9]; -0.0793 in test [10]. The composite z-score was 1.49 in [11]; -0.629 in test [12]; -1.22 in [13]; 0.611 in [15]; 0.625 in [16]; 0.57 in test [17]. The composite z-score is 0.661 in test [18], 0.822 in [19] and 1.4 in test [20]. The z-score was -0.263 (inactive) in test [2]; -0.988 (inactive) in test [3]; -0.331 (inactive) in test [4]; 1.72 (inactive) in test [6]; 0.347 (inactive) in [14].
On to `CC(C)=CCCC(C)=CCON=C1C[C@@H](O)[C@@H](O)[C@@H]2[C@@H]3C(=O)N(Cc4ccccc4)C(=O)[C@@H]3CC[C@@H]12`, for which the composite z-score in test [1] was 1.09; in test [5], -0.859; in test [7], -0.114; in test [8], 1.33; in test [9], 0.637; in [10], 0.012. Also, the composite z-score in test [11] is 0.786; in test [12], -0.382; in [13], -1.12; in test [15] it was 1.14; in [16] it was 0.279; in test [17], 0.696. For the same molecule, the composite z-score was determined as 0.955 in test [18], 1.04 in test [19] and 1.09 in [20]. Further, the z-score in test [2] is 0.432 (inactive); in [3], -0.114 (inactive); in [4], -0.535 (inactive); in test [6], 0.326 (inactive); in test [14], -0.216 (inactive).
